For assay [1], the system named is RAW-Dual. Put plainly: NF-kB SEAP reporter activity, fold change vs agonist alone; higher = enhanced NF-kB activity. The settings on record: library stock concentration (final ~1000-fold dilution): 10 mM, cytotoxicity flag (confluency mask): not cytotoxic. A digest of the protocol: (§1)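 Reporter activity is given as fold change relative to agonist-alone wells. To measure it, 50 nL of library stock was pin-tooled onto RAW-Dual macrophages (50,000 cells/well, DMEM, 384-well plates), a PRR agonist followed 1 h later, and cells stayed at 37 °C, 5% CO2. Twenty hours on, supernatant was assayed for IRF (QuantiLuc luminescence) and NF-κB (QuantiBlue, 620 nm absorbance), and wells under 70% of agonist-control IncuCyte confluency in both mask sets were marked cytotoxic.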

For assay [2], the system named is RAW-Dual. Put plainly: NF-kB SEAP reporter activity, fold change vs agonist alone; cytotoxicity flag (confluency mask): not cytotoxic; higher = enhanced NF-kB activity. In short, it runs like this: as §1
Where [3] appears, read: agonist: ODN 1826 (TLR9) 0.5 ug/mL.
The mark [4] stands for this setting: agonist: Pam2CSK4 (TLR2/6) 0.1 ug/mL.
Where [5] appears, read: agonist: Pam3CSK4 (TLR2/1) 0.1 ug/mL.

± gives the standard deviation of the averaged measurements. The full ranking holds about 2,900 compounds; the median of “NF-kB SEAP reporter activity, fold change vs agonist alone” is about 0.99, and the highest 2% start at about 2.6. This excerpt belongs to a sample that is enriched for the highest values.

Turning to `C=C1CCC2C(C)(CO)C(O)CCC2(C)C1C/C=C1/C(=O)OCC1O` (stereo not given), the “NF-kB SEAP reporter activity” value in the assay with RAW-Dual [1] (agonist: Imiquimod (TLR7) […]) stood at 0.933 ± 0.078; in the assay on RAW-Dual [1] (agonist: MPLA (TLR4) […]), 0.792 ± 0.1.

As for `C=C1CCC2C(C)(CO)C(O)CCC2(C)C1C/C=C1/C(=O)OCC1O` (stereo not given) (library stock concentration (final ~1000-fold dilution): 10 mM), the “NF-kB SEAP reporter activity” value amounted to 0.565 ± 0.2 in the assay with RAW-Dual [2] (agonist: LPS (TLR4) 0.1 ug/mL), 0.418 ± 0.039 in the assay with RAW-Dual [2] (setting [3]), 0.96 ± 0.18 in the assay on RAW-Dual [2] (setting [4]) and 0.65 ± 0.11 in the assay with RAW-Dual [2] (setting [5]).

For the compound `Cc1ccc(NC(=O)c2ccnc(C(F)(F)F)c2)cc1-c1cc(OCCO)nc(N2CCOCC2)c1` (library stock concentration (final ~1000-fold dilution): 10 mM), the “NF-kB SEAP reporter activity” value in the assay on RAW-Dual [2] (agonist: LPS (TLR4) 0.1 ug/mL) is 1.01; in the assay on RAW-Dual [2] (setting [3]), 0.551; in the assay with RAW-Dual [2] (setting [4]) it was 0.265; with RAW-Dual [2] (setting [5]) it was 0.438.

Consider `Cc1ccc(NC(=O)c2ccnc(C(F)(F)F)c2)cc1-c1cc(OCCO)nc(N2CCOCC2)c1`, for which the “NF-kB SEAP reporter activity” value in the assay with RAW-Dual [1] (agonist: Imiquimod (TLR7) […]) came to 1.03; in the assay with RAW-Dual [1] (agonist: MPLA (TLR4) […]), 0.836.

For `CC(C)n1cnc2c(NCCc3ccc(O)cc3)nc(-c3csc4ccccc34)nc21` (library stock concentration (final ~1000-fold dilution): 10 mM), the “NF-kB SEAP reporter activity” value in the assay on RAW-Dual [2] (agonist: LPS (TLR4) 0.1 ug/mL) came out at 3.02; with RAW-Dual [2] (setting [3]), 1.56; with RAW-Dual [2] (setting [4]), 0.535; in the assay on RAW-Dual [2] (setting [5]), 0.662.

As to `CC(C)C(CO)Nc1nc(Nc2cccc(Cl)c2)c2ncn(C(C)C)c2n1` (stereo not given), the “NF-kB SEAP reporter activity” value in the assay on RAW-Dual [1] (agonist: Imiquimod (TLR7) […]) was 1.19; with RAW-Dual [1] (agonist: MPLA (TLR4) […]) it was 1.14.

For the compound `CC(C)n1cnc2c(NCCc3ccc(O)cc3)nc(-c3csc4ccccc34)nc21`, the figures for the “NF-kB SEAP reporter activity” value with RAW-Dual [1] (agonist: Imiquimod (TLR7) […]) and in the assay on RAW-Dual [1] (agonist: MPLA (TLR4) […]) were 2.38 and 2.64, respectively.

As for `CC(C)C(CO)Nc1nc(Nc2cccc(Cl)c2)c2ncn(C(C)C)c2n1` (stereo not given) (library stock concentration (final ~1000-fold dilution): 10 mM), the “NF-kB SEAP reporter activity” value amounted to 0.715 in the assay on RAW-Dual [2] (agonist: LPS (TLR4) 0.1 ug/mL), 1.05 with RAW-Dual [2] (setting [3]), 1.22 in the assay with RAW-Dual [2] (setting [4]) and 0.679 in the assay with RAW-Dual [2] (setting [5]).

Turning to `Nc1nc(NCCc2ccc(O)cc2)nc2nc(-c3ccco3)nn12`, the “NF-kB SEAP reporter activity” value in the assay with RAW-Dual [1] (agonist: Imiquimod (TLR7) […]) was 1.7; in the assay on RAW-Dual [1] (agonist: MPLA (TLR4) […]), 1.36.

For `Nc1nc(NCCc2ccc(O)cc2)nc2nc(-c3ccco3)nn12` (library stock concentration (final ~1000-fold dilution): 10 mM), the “NF-kB SEAP reporter activity” value with RAW-Dual [2] (agonist: LPS (TLR4) 0.1 ug/mL) amounted to 1.81; in the assay on RAW-Dual [2] (setting [3]), 1.56; in the assay with RAW-Dual [2] (setting [4]), 1.16; in the assay with RAW-Dual [2] (setting [5]) it was 1.41.

`C=C1CCC2C(C)(COC(=O)CCC(=O)O)C(OC(=O)CCC(=O)O)CCC2(C)C1C=CC1=CCOC1=O` (stereo not given): the “NF-kB SEAP reporter activity” value turned out to be 0.865 in the assay on RAW-Dual [1] (agonist: Imiquimod (TLR7) […]) and 1.03 with RAW-Dual [1] (agonist: MPLA (TLR4) […]).

Take `C=C1CCC2C(C)(COC(=O)CCC(=O)O)C(OC(=O)CCC(=O)O)CCC2(C)C1C=CC1=CCOC1=O` (stereo not given) (library stock concentration (final ~1000-fold dilution): 10 mM): the “NF-kB SEAP reporter activity” value with RAW-Dual [2] (agonist: LPS (TLR4) 0.1 ug/mL) was determined as 1.34; in the assay with RAW-Dual [2] (setting [3]) it was 0.979; with RAW-Dual [2] (setting [4]), 1.26; in the assay with RAW-Dual [2] (setting [5]), 1.02.

With `CN1CCN(CCCNc2ncc(Cl)c(-c3cc4c(C(=O)NC5CC5)cccc4s3)n2)CC1.Cl.Cl.Cl` (library stock concentration (final ~1000-fold dilution): 10 mM), the “NF-kB SEAP reporter activity” value in the assay on RAW-Dual [2] (agonist: LPS (TLR4) 0.1 ug/mL) came out at 0.313 ± 0.14; in the assay on RAW-Dual [2] (setting [3]) it was 0.174 ± 0.0094; in the assay with RAW-Dual [2] (setting [4]), 0.0865 ± 0.0023; in the assay with RAW-Dual [2] (setting [5]), 0.134 ± 0.0077.

Turning to `CN1CCN(CCCNc2ncc(Cl)c(-c3cc4c(C(=O)NC5CC5)cccc4s3)n2)CC1.Cl.Cl.Cl`, the “NF-kB SEAP reporter activity” value with RAW-Dual [1] (agonist: Imiquimod (TLR7) […]) was determined as 0.215 ± 0.045; in the assay with RAW-Dual [1] (agonist: MPLA (TLR4) […]), 0.2944 ± 0.00089.

As for `CCO.N#CC(=C(\N)Sc1ccccc1N)/C(C#N)=C(/N)Sc1ccccc1N` (library stock concentration (final ~1000-fold dilution): 10 mM), the “NF-kB SEAP reporter activity” value stood at 0.241 in the assay with RAW-Dual [2] (agonist: LPS (TLR4) 0.1 ug/mL), 0.368 in the assay on RAW-Dual [2] (setting [3]), 0.0792 in the assay on RAW-Dual [2] (setting [4]) and 0.146 with RAW-Dual [2] (setting [5]).

Consider `CCO.N#CC(=C(\N)Sc1ccccc1N)/C(C#N)=C(/N)Sc1ccccc1N`, for which the figures for the “NF-kB SEAP reporter activity” value with RAW-Dual [1] (agonist: Imiquimod (TLR7) […]) and in the assay on RAW-Dual [1] (agonist: MPLA (TLR4) […]) were 0.206 and 0.236, respectively.

With `CCOC(=O)c1ccc(NC2CCCCC2)c(N)c1` (library stock concentration (final ~1000-fold dilution): 10 mM), the “NF-kB SEAP reporter activity” value in the assay on RAW-Dual [2] (agonist: LPS (TLR4) 0.1 ug/mL) came out at 2.07; with RAW-Dual [2] (setting [3]) it was 1.28; in the assay on RAW-Dual [2] (setting [4]), 0.963; with RAW-Dual [2] (setting [5]), 1.09.

Turning to `CCn1cc(C(=O)O)c(=O)c2c(N)c(F)c(NC3CCCCC3)cc21` (library stock concentration (final ~1000-fold dilution): 10 mM), the “NF-kB SEAP reporter activity” value in the assay with RAW-Dual [2] (agonist: LPS (TLR4) 0.1 ug/mL) stood at 4.89; in the assay on RAW-Dual [2] (setting [3]), 2.9; in the assay on RAW-Dual [2] (setting [4]), 1.85; with RAW-Dual [2] (setting [5]), 3.32.

Turning to `CCn1cc(C(=O)O)c(=O)c2cc(F)c(N3CCN(C)CC3)cc21.CS(=O)(=O)O`, the “NF-kB SEAP reporter activity” value came to 0.916 with RAW-Dual [1] (agonist: Imiquimod (TLR7) […]) and 0.878 in the assay on RAW-Dual [1] (agonist: MPLA (TLR4) […]).

As for `CCn1cc(C(=O)O)c(=O)c2cc(F)c(N3CCN(C)CC3)cc21.CS(=O)(=O)O` (library stock concentration (final ~1000-fold dilution): 10 mM), the “NF-kB SEAP reporter activity” value with RAW-Dual [2] (agonist: LPS (TLR4) 0.1 ug/mL) stood at 0.962; in the assay with RAW-Dual [2] (setting [3]), 1.03; in the assay with RAW-Dual [2] (setting [4]), 1.11; in the assay with RAW-Dual [2] (setting [5]) it was 1.12.

Regarding `CCn1cc(C(=O)O)c(=O)c2c(N)c(F)c(NC3CCCCC3)cc21`, the “NF-kB SEAP reporter activity” value in the assay with RAW-Dual [1] (agonist: Imiquimod (TLR7) […]) was 1.75; with RAW-Dual [1] (agonist: MPLA (TLR4) […]), 1.95.

For the compound `CCOC(=O)c1ccc(NC2CCCCC2)c(N)c1`, the “NF-kB SEAP reporter activity” value in the assay on RAW-Dual [1] (agonist: Imiquimod (TLR7) […]) was determined as 1.14; with RAW-Dual [1] (agonist: MPLA (TLR4) […]), 1.57.

As to `O=C1C2C3CCC(C3)C2C(=O)N1CC1CCCCC1CN1CCN(c2nsc3ccccc23)CC1` (stereo not given) (library stock concentration (final ~1000-fold dilution): 10 mM), the “NF-kB SEAP reporter activity” value in the assay with RAW-Dual [2] (agonist: LPS (TLR4) 0.1 ug/mL) came to 0.728; with RAW-Dual [2] (setting [3]), 0.931; with RAW-Dual [2] (setting [4]), 0.983; in the assay on RAW-Dual [2] (setting [5]) it was 1.07.

With `O=C1C2C3CCC(C3)C2C(=O)N1CC1CCCCC1CN1CCN(c2nsc3ccccc23)CC1` (stereo not given), the “NF-kB SEAP reporter activity” value in the assay with RAW-Dual [1] (agonist: Imiquimod (TLR7) […]) was 0.878; with RAW-Dual [1] (agonist: MPLA (TLR4) […]) it was 1.06.

For the compound `CC(ONC(=O)c1cc(C(F)(F)F)cc(C(F)(F)F)c1)C(=O)Nc1ccc(Cl)cc1` (stereo not given) (library stock concentration (final ~1000-fold dilution): 10 mM), the “NF-kB SEAP reporter activity” value stood at 1.45 in the assay on RAW-Dual [2] (agonist: LPS (TLR4) 0.1 ug/mL), 0.913 with RAW-Dual [2] (setting [3]), 0.239 in the assay on RAW-Dual [2] (setting [4]) and 0.6 in the assay with RAW-Dual [2] (setting [5]).

Take `O=C(Nc1ccc([N+](=O)[O-])cc1Cl)c1cc(Cl)ccc1O` (library stock concentration (final ~1000-fold dilution): 10 mM): the “NF-kB SEAP reporter activity” value came to 6.96 with RAW-Dual [2] (agonist: LPS (TLR4) 0.1 ug/mL), 0.713 in the assay on RAW-Dual [2] (setting [3]), 0.379 with RAW-Dual [2] (setting [4]) and 0.527 in the assay on RAW-Dual [2] (setting [5]).

(Values after the supplement of paper PMC10037445.)
